Assay [1] in a line: qHTS assay to identify small molecule antagonists of the thyroid receptor (TR) signaling pathway (AID 743065). Also: series mostly up to about 70 µM; nearly all actives have a fitted effect of over 55% in size. Put shortly: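 GH3.TRE-Luc rat pituitary cells (two TREs driving luciferase) were dosed with compound, then stimulated with 1 nM T3 (final) for 23.5 h at 37 C. ONE-Glo luminescence was the read-out, with CellTiter-Fluor fluorescence as the cytotoxicity counter-screen.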
On the technique in general: Quantitative high-throughput screening tests each substance at several concentrations.

For assay [2], the system named is thyroid hormone receptor (rat, GH3 cells). In words: qHTS assay to identify small molecule agonists of the thyroid receptor (TR) signaling pathway (AID 743066; calls by dose curve).
Assay [3] deals with Estrogen receptor (Homo sapiens) (UniProt P03372). In words: qHTS assay to identify small molecule antagonists of the estrogen receptor alpha (ER-alpha) signaling pathway (AID 743069; active = well fitted curve in the direction sought with a large enough effect in the signal ratio in the repeat runs, not every such curve was filed as active; the % refers to the signal ratio). In a few lines:
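HEK293 ER-alpha-UAS-bla GripTite cells, held overnight in 2% charcoal-stripped FBS, 5,000 cells/well, preincubated 4 h, then compound plus 17beta-estradiol for 18 h at 37C. Beta-lactamase read by LiveBLAzer B/G FRET substrate, 2 h at room temperature.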

Assay [4] can be described thus: qHTS assay to identify small molecule antagonists of the estrogen receptor alpha (ER-alpha) signaling pathway - cell viability counter screen (AID 743074; calls by dose curve;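 also: HEK293 cells carrying ER-alpha-UAS-bla reporter stimulated with 17beta-estradiol; nearly all actives have a fitted effect of over 45% in size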).
The target in assay [5] is Estrogen receptor (Homo sapiens) (UniProt P03372). In words: qHTS assay to identify small molecule agonists of the estrogen receptor alpha (ER-alpha) signaling pathway (AID 743075; calls by dose curve).
Estrogen receptor (Homo sapiens), sequence (P03372 whole entry, looked up): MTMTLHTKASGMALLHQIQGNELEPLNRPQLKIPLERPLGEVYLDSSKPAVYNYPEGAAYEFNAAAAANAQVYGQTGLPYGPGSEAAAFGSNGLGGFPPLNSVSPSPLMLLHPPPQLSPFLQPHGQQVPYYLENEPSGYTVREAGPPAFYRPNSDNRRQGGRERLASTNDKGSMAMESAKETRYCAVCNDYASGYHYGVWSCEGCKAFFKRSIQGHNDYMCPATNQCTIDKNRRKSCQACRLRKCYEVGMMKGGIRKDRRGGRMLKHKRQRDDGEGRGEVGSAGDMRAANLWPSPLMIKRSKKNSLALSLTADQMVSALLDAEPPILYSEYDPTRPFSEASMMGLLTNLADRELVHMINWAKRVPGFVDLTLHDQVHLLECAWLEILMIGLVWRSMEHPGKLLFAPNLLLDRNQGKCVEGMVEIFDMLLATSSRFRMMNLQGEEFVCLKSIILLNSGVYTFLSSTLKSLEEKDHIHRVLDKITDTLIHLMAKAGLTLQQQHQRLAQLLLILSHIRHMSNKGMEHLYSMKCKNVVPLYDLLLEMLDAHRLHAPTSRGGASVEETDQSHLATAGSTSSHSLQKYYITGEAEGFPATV
Assay [6] shares this target. The assay can be described thus: qHTS assay to identify small molecule agonists of the estrogen receptor alpha (ER-alpha) signaling pathway using the BG1 cell line (AID 743079). Also: nearly all actives have a fitted effect of over 20% in size.
Assay [7] in a line: qHTS assay to identify small molecule antagonists of the estrogen receptor alpha (ER-alpha) signaling pathway using the BG1 cell line (AID 743080; calls by dose curve;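 also: BG1 cells stimulated with 17beta-estradiol alongside compound; nearly all actives have a fitted effect of over 25% in size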; also: potency is read from the fitted curve at half-maximal effect; as to activity change, negative = inhibition: series mostly up to about 70 µM). In a few lines: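 Luminescence from a 4×ERE-luciferase reporter in BG1-Luc-4E2 cells served as read-out. Cells, pre-cultured 5 days in stripped-serum phenol-red-free medium, were exposed to compound with 17beta-estradiol co-stimulation for 21.5 h at 37 C.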

A short description of assay [8]: qHTS assay to identify small molecule antagonists of the estrogen receptor alpha (ER-alpha) signaling pathway using the BG1 cell line - cell viability counter screen (AID 743081).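 Also: compound given together with 17beta-estradiol as the ER stimulus; series mostly up to about 70 µM; nearly all actives have a fitted effect of over 45% in size.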
For a further assay, the target named is Aromatase (Homo sapiens) (UniProt P11511). In words: qHTS assay to identify aromatase inhibitors (AID 743083). Also: series mostly up to about 70 µM; nearly all actives have a fitted effect of over 55% in size.
Aromatase (Homo sapiens), sequence (P11511 whole entry, looked up): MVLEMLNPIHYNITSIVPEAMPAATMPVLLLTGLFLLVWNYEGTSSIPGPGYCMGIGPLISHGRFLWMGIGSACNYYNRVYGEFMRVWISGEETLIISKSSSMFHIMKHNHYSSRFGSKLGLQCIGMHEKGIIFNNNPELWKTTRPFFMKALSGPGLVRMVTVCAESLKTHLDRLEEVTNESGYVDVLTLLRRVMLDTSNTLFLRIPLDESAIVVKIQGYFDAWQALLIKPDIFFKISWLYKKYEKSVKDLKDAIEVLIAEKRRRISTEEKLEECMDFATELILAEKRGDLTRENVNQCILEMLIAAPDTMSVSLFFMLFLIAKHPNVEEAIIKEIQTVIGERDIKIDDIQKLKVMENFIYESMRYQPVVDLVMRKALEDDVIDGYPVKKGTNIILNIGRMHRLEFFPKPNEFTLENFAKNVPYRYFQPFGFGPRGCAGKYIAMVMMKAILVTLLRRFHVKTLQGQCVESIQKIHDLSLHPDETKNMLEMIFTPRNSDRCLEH
A short description of assay [9]: qHTS assay to identify aromatase inhibitors - cell viability counter screen (AID 743084).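 Also: cells stimulated with testosterone during compound exposure; nearly all actives have a fitted effect of over 55% in size.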
Assay [10] addresses Aryl hydrocarbon receptor (Homo sapiens) (UniProt P35869). The assay can be described thus: qHTS assay to identify small molecule that activate the aryl hydrocarbon receptor (AhR) signaling pathway (AID 743085).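 Also: HG2L7.5c1 human HepG2 liver cells with stably integrated DRE-driven firefly reporter; series mostly up to about 70 µM; nearly all actives have a fitted effect of over 15% in size.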 Put shortly: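 Stably transfected human liver carcinoma cells (HG2L7.5c1; 20 DRE-firefly luciferase) were incubated 5 h, dosed, and kept 24 h at 37C. Agonism was scored from increased luciferase luminescence.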

A short description of assay [11]: qHTS assay to identify small molecule that activate the aryl hydrocarbon receptor (AhR) signaling pathway - cell viability counter screen (AID 743086).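 Also: HepG2 liver cells carrying the AhR DRE luciferase reporter; series mostly up to about 70 µM; nearly all actives have a fitted effect of over 45% in size.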 Put shortly: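 HepG2-AhR-luc (HG2L7.5c1) cells, 4000/well, treated 24 h at 37 C with compound; viability measured as CellTiter-Fluor fluorescence after 30 min in the same wells as the luciferase read.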
Assay [12] addresses Peroxisome proliferator-activated receptor gamma (Homo sapiens) (UniProt P37231). In words: qHTS assay to identify small molecule agonists of the peroxisome proliferator-activated receptor gamma (PPARg) signaling pathway (AID 743094; active = well fitted activation curve with a large enough effect in the signal ratio in the repeat runs, not every such curve was filed as active; the % refers to the signal ratio). In a few lines:
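Compounds dissolved in DMSO were added to PPARg UAS-bla HEK293H cells for 17 h at 37C, and reporter expression was quantified by fluorescence intensity after 1 h with LiveBLAzer B/G FRET substrate.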

Assay [13] in a line: qHTS assay to identify small molecule antagonists of the peroxisome proliferator-activated receptor gamma (PPARg) signaling pathway - cell viability counter screen (AID 743194). Also: nearly all actives have a fitted effect of over 55% in size. In a few lines:
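Cytotoxicity counter screen in PPARg-bla HEK293H cells, same wells as reporter assay. Compounds plus 50 nM rosiglitazone (final) for 17 h at 37 C, then viability read by CellTiter-Glo luminescence.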

Assay [14] can be described thus: qHTS assay for small molecule agonists of the antioxidant response element (ARE) signaling pathway (AID 743202; active = well fitted activation curve with a large enough effect in the signal ratio in the repeat runs, not every such curve was filed as active; the % refers to the signal ratio). In a few lines:
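ARE-bla HepG2 cells (beta-lactamase reporter under the antioxidant response element), plated 5 hours, then exposed to compounds 16 hours at 37 C. LiveBLAzer B/G FRET substrate added for 2 hours at room temperature; fluorescence intensity read.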

Assay [15] in a line: qHTS assay for small molecule agonists of the antioxidant response element (ARE) signaling pathway - cell viability counter screen (AID 743203; calls by dose curve; also: nearly all actives have a fitted effect of over 55% in size). Put shortly: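 Following 16 hrs of compound treatment at 37C, HepG2 cells with an ARE-controlled beta-lactamase gene were lysed with CellTiter-Glo. Luminescence was read after 30 min at room temperature.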
Assay [16] can be described thus: qHTS assay for small molecule activators of the heat shock response signaling pathway - cell viability counter screen (AID 743209). Also: nearly all actives have a fitted effect of over 50% in size. Put shortly:
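Readout: CellTiter-Glo luminescence, 30 min at room temperature. System: HSE-bla HeLa cells, 1500/well, plated overnight. Treatment: compounds in DMSO, 5 h at 37 C.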

A short description of assay [17]: qHTS assay for small molecule activators of the heat shock response signaling pathway (AID 743210; active = well fitted activation curve with a large enough effect in the signal ratio in the repeat runs, with a control signal flat, not every such curve was filed as active; the % refers to the signal ratio; also: series mostly up to about 63 µM). In a few lines:
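HSE-bla HeLa cells (beta-lactamase reporter under heat shock response elements), plated overnight, then exposed to compounds 5 h at 37 C; LiveBLAzer B/G FRET substrate added, 2.5 h at room temperature, fluorescence intensity read.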

Assay [18] in a line: qHTS assay to identify small molecule agonists of the peroxisome proliferator-activated receptor delta (PPARd) signaling pathway - cell viability counter screen (AID 743211). Also: nearly all actives have a fitted effect of over 55% in size. Put shortly:
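In the same wells used for beta-lactamase reporter measurement, cytotoxicity is scored by CellTiter-Glo. HEK293H PPARd-bla cells receive compound for 17 h at 37C following a 5 h settling period.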

Assay [19] concerns the target Peroxisome proliferator-activated receptor gamma (Homo sapiens) (UniProt P37231). The assay can be described thus: qHTS assay to identify small molecule antagonists of the peroxisome proliferator-activated receptor gamma (PPARg) signaling pathway (AID 743191; calls by dose curve; also: series mostly up to about 63 µM; nearly all actives have a fitted effect of over 30% in size). Put shortly:
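GeneBLAzer PPARg UAS-bla HEK293H cells, 5 h post-plating, exposed to compounds 17 h at 37C. LiveBLAzer B/G FRET substrate added for 1 h at room temperature; beta-lactamase reporter read by fluorescence intensity.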

Seven molecules from PubChem BioAssay (Tox21) can be followed below.

Results filed as inconclusive are left out. Unmarked numbers belong to inactive results. Activity calls are given as the source filed them. Unless noted, calls follow the shape of the dose curve; as a rule, active = well fitted curve in the direction sought with a large enough effect in the repeat runs; inconclusive = weak or mixed curves; inactive = no such curve, though single readings can be large; an effect the other way counts as inactive or inconclusive.
% is scaled to controls: 0 for no effect and ±100 for the full control effect.

Peroxisome proliferator-activated receptor gamma (Homo sapiens), sequence (P37231 whole entry, looked up): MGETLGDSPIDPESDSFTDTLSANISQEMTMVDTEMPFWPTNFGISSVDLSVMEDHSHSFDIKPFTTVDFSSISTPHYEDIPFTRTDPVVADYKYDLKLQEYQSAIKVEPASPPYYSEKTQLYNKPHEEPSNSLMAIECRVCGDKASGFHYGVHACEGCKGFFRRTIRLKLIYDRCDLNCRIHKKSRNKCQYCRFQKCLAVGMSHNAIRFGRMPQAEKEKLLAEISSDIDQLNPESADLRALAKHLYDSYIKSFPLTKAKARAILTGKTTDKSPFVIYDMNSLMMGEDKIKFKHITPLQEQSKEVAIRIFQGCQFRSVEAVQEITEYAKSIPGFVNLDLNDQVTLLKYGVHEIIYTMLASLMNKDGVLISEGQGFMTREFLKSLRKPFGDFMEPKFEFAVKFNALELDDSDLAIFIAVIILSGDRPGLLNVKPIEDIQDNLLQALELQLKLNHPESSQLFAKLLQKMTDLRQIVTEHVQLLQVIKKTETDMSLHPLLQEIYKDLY
Aryl hydrocarbon receptor (Homo sapiens), sequence (P35869 whole entry, looked up): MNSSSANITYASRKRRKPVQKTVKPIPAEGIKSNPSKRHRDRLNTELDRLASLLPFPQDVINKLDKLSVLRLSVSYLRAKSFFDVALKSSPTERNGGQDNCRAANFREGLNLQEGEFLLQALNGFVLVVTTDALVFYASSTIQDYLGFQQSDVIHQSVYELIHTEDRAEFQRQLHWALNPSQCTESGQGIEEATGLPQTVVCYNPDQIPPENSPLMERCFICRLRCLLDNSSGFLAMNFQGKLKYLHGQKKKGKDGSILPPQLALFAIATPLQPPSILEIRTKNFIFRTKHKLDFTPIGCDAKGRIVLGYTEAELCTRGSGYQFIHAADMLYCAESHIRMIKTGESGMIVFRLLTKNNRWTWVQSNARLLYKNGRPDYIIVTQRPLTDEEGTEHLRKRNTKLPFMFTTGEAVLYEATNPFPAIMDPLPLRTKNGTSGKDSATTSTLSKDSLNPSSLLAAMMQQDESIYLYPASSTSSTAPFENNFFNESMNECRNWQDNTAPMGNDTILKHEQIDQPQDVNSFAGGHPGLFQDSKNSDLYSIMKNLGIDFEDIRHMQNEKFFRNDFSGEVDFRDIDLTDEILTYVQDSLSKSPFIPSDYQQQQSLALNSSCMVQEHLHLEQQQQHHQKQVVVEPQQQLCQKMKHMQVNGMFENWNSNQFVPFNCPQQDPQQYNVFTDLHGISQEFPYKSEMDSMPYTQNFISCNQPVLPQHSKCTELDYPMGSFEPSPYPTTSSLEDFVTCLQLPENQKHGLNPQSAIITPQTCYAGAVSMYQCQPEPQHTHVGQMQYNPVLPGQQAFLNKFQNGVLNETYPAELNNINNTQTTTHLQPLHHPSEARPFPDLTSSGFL

As for `CCOC(=O)CC`, the Potency entry in assay [1], in [2], in assay [4], in assay [5], in assay [6] and in assay [7] was “inactive” each time. Further, the Potency result (with Aromatase (Homo sapiens); in [10]; in [14]; in assay [16]) was “inactive” each time. Moreover, the call in assay [3], in assay [8], in [9], in assay [11], in assay [12] and in assay [13] was inactive. Besides, the result in assay [15], in assay [17] and in assay [18] was inactive.
Take `CN(C)CCCN(C)C`: the activity, negative = inhibition in [1] is 0.44% [at 8.44 µM]; in [3], 3.46% [at 6.71 µM]; with Aromatase (Homo sapiens), 7.56% [at 8.47 µM]. For the same molecule, the activation in assay [2] is -3.73% [at 8.08 µM]; in [5], -1.03% [at 6.71 µM]; in [6] it was -6.84% [at 8.47 µM]; in assay [10], -0.58% [at 8.47 µM]; in [12] it was -0.396% [at 7.08 µM]; in [14], -1.85% [at 8.36 µM]. Besides, in [17], the activation was -0.827% [at 5.95 µM]. The activity, negative = cytotoxicity in assay [4] was 12.6% [at 6.72 µM]. The activity change, negative = inhibition in [7] is 2.33% [at 8.47 µM]. Further, the figures for the activity change, negative = cytotoxicity in assay [8], in [9] and in assay [13] were 12.4% [at 8.47 µM], 2.06% [at 8.47 µM] and -7.23% [at 5.95 µM], respectively. The viability change, negative = cytotoxic is -2.64% [at 8.47 µM] in assay [11] and 5.88% [at 8.36 µM] in [15]. Moreover, the ratio activity, negative = inhibition in assay [19] is 4.44% [at 5.95 µM].
Turning to `Cc1ccccc1OCC(=O)O`, the Potency result in assay [1], in assay [2], in [4], in [5], in [6] and in [7] was “inactive” in each case. The Potency entry (with Aromatase (Homo sapiens); in assay [10]; in assay [14]; in [16]) was “inactive” in each case. The molecule was called inactive in assay [3], in assay [8], in assay [9], in assay [11], in assay [12] and in assay [13]. Moreover, the call in assay [15], in assay [17] and in assay [18] was inactive.
On to `O=S(=O)(O)CC(O)CCl` (stereo unspecified), for which the Potency result in [1], in assay [2], in [4], in [5], in [6] and in assay [7] was “inactive” in each case. Moreover, the Potency result (in the assay with Aromatase (Homo sapiens); in [10]; in assay [14]; in assay [16]) was “inactive” in each case. The outcome in assay [3], in [8], in assay [9], in assay [11], in assay [12] and in assay [19] was inactive. Besides, the outcome in assay [13], in [17] and in [18] was inactive.
`CCCCN=C(N)N=C(N)N`: the Potency entry (in [1]; in assay [2]; in assay [4]; in assay [5]; in [6]; in the assay with Aromatase (Homo sapiens)) was “inactive” in each case. The Potency result in assay [10] and in assay [16] was “inactive” in each case. Moreover, the call in assay [3], in [8], in assay [9], in [11], in [12] and in assay [19] was inactive. Moreover, the call in assay [13], in assay [15] and in assay [17] was inactive. For the same molecule, in assay [7], the Potency is 16.8 µM (active).
As for `CCCCN(CCCC)CCCCCCN(CCCC)CCCC`, the Potency entry in assay [1], in assay [2], in assay [4], in assay [5], in assay [6] and in assay [7] was “inactive” throughout. The Potency result (in the assay with Aromatase (Homo sapiens); in assay [10]; in [14]; in assay [16]) was “inactive” each time. The call in assay [3], in assay [8], in assay [9], in [11], in assay [12] and in assay [19] was inactive. For the same molecule, the outcome in [13], in assay [15], in assay [17] and in [18] was inactive.
Turning to `CCOC(=O)CC(C(C)=O)C(C)=O`, the Potency result in [1], in assay [2], in assay [4], in [5], in [6] and in assay [7] was “inactive” each time. In addition, the Potency result (with Aromatase (Homo sapiens); in assay [10]; in assay [14]; in assay [16]) was “inactive” each time. Further, the molecule was called inactive in assay [3], in [8], in [9], in [11], in assay [12] and in assay [13]. Also, the molecule was classed as inactive in assay [15] and in [17].
